# Measurements taken from PubChem BioAssay AID504834 (National Center for Advancing Translational Sciences (NCATS), 2011).
# Hit rate of the full screen: of about 320,000 compounds, about 22,000 (6.9%) were called active. Another 27% or so got no clear call; they are omitted. Many of the other results were omitted from the sample, so actives are more common in it than they were. A number with no mark means an inactive call. Calls follow the shape of the dose curve; as a rule, active = well fitted inhibition curve with a large enough effect; inconclusive = small, poorly fitted or top-dose-only effect, or another doubt; inactive = no such curve, though single readings can be large or run the other way.
# Assay: Primary qHTS for delayed death inhibitors of the malarial parasite plastid, 96 hour incubation
# Settings: P. falciparum luciferase reporter growth; series mostly up to 28.7 µM; activity change, negative = inhibition: at the top concentration
# Outline: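 Infected RBCs, 2% Hct / 0.05% parasitemia final; luciferase-reporter P. falciparum; cpd 96 h, 37 C, 5% CO2; luciferase detection reagent; luminescence.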
# % is scaled to controls: 0 for no effect and ±100 for the full control effect; potency is read from the fitted curve at half-maximal effect.
Compound,"activity change, negative = inhibition [%]",Potency
COc1cccc(NC(=O)NCCN2CCCCC2)c1,-37,–
COc1ccc(-c2cc(-c3ccc(N)cc3)nc(N)c2C#N)cc1OC,5.39,–
O=C(O)c1ccc(/C=C2\SC(=S)N(NC(=O)c3ccc(Br)cc3)C2=O)cc1,8.46,–
O=C(Nc1ccc(S(=O)(=O)Nc2ncccn2)cc1)C12CC3CC(CC(C3)C1)C2,45.4,–
Oc1cc2c(cc1CN1CCN(c3ccccc3)CC1)OCO2,1.62,–
O=C(Nc1nnc(-c2ccco2)o1)c1ccc(S(=O)(=O)N2CCOCC2)cc1,1.01,–
O=C(Cn1cc(C(=O)C2CC2)c2ccccc21)Nc1ccccc1Cl,15.4,–
C=CCNc1ncnc2ccc(Br)cc12,-11.7,–
O=C(CN1CCCCCC1)Nc1c(Cl)cc(Cl)cc1Cl,13.9,–
O=C(COC(=O)c1cccs1)NCc1cccs1,-16.4,–
N#CC1(NC(=O)COC(=O)Cc2n[nH]c(=O)c3ccccc23)CCCCC1,24.1,–
COc1ccccc1CN(C)C(=O)C1(c2ccc(Cl)cc2)CC1,–,9.28 µM (active)
c1ccc2c(c1)CSc1sccc1C2=C1CCNCC1,–,10.4 µM (active)
COc1ccc(-c2cn[nH]c2-c2ccc(OC)cc2)cc1,3.34,–
CN(C)CCCN(C(=O)COc1ccccc1)c1nc2c(Cl)cccc2s1,50.2,–
C/C=C(/C)C(=O)Nc1cccc(C2=NOC3(C2)C[C@@H](C(N)=O)N(C(=O)C2(C)CC2)C3)c1 (stereo partly drawn),70.1,–
COc1ccc(-c2[nH]ncc2CN(Cc2nccn2C)C(C)C)cc1F,-16.8,–
CC(=O)c1cccc(NC(=S)N2CCN(S(C)(=O)=O)CC2)c1,47.9,–
COc1ccc(S(=O)(=O)N2CCOCC2)cc1C(=O)Nc1nc2ccccc2s1,30.8,–
CN1CN(C)c2ccc([N+](=O)[O-])c3cccc1c23,41.2,–
C=CCn1c(=O)c(C(=O)NCc2ccc3c(c2)OCO3)c(O)c2ccccc21,-16.3,–
CCc1cc(C(=O)Nc2nnc(C3CC3)s2)sc1C,31,–
COCCCNC(=O)Cc1ccc(-n2c(C)nc3cccnc32)cc1,58.7,–
COc1ccc2c(c1)C(NS(=O)(=O)OCC(Cl)(Cl)Cl)CCC2 (stereo not drawn),12.5,–
O=C(OCCN1C(=O)c2ccccc2C1=O)Oc1ccccc1,-2.14,–
CC(=O)N1CCN(C(=O)Nc2cccc(C(F)(F)F)c2)CC1,-7.32,–

Compound,"activity change, negative = inhibition [%]",Potency
COc1ccc2cc(C(=O)C3CCCN(C(=O)c4sc(C)nc4C)C3)ccc2c1 (stereo not drawn),–,13.1 µM (active)
O=C(/C=C/c1ccccc1[N+](=O)[O-])NCC1CCCO1 (stereo not drawn),0,–
CCCc1cc(-c2n[nH]c(=S)n2CC)c2ccccc2n1,–,1.65 µM (active)
CCOCN(C(=O)Cn1c(C(C)O)nc2ccccc21)c1c(C)cccc1CC (stereo not drawn),–,8.28 µM (active)
CCNC(=O)c1cnn(-c2ccccc2)c1-c1ccccc1,-20,–
CCCCC(CC)CNCc1cccn1CCN1CCOCC1 (stereo not drawn),–,11.7 µM (active)
COC(=O)Cc1ccc(OCC(=O)NC2CCCC2)cc1,15.2,–
CN1CCN(C2=NCCO2)CC1,6.75,–
CCC1CCCCN1C(=S)Nc1ccc(S(=O)(=O)Nc2ncccn2)cc1 (stereo not drawn),–,10.4 µM (active)
Cc1ccc(S(=O)(=O)n2cccc2CO)cc1,73.9,–
CC(C)COC(=O)C1C2C=CC3(CN(C(C)c4ccc(Br)cc4)C(=O)C13)O2 (stereo not drawn),–,6.57 µM (active)
CC(NCc1cccs1)C(=O)Nc1cc(Cl)cc(Cl)c1 (stereo not drawn),-2.74,–
O=C(COC(=O)c1ccc2ncsc2c1)Nc1ccc(Cl)cc1,47.8,–
CCN(C(=O)COC(=O)CCOc1cccc(C)c1)c1c(N)n(Cc2ccccc2)c(=O)[nH]c1=O,25.4,–
COc1ccc(NC(=O)C2CCC(CNc3c(N4CCCCC4)c(=O)c3=O)CC2)c(OC)c1 (stereo not drawn),-15.3,–
CCN(CC)CCNC(=O)C1c2ccccc2C(=O)N(C)C1c1cn(C)c2ccccc12 (stereo not drawn),–,2.94 µM (active)
CN(C)S(=O)(=O)c1cccc(NC(=O)Cc2ccsc2)c1,44.5,–
O=C(Cc1ccccc1)N1CCN(S(=O)(=O)c2ccc([N+](=O)[O-])cc2)CC1,0.489,–
COc1cccc(/C=N/Nc2cc(C)nc(-c3ccccc3O)n2)c1O,–,0.37 µM (active)
c1ccc(-n2ncc3c(N4CCCC4)ncnc32)cc1,27.8,–
CN(c1ccccc1)S(=O)(=O)c1ccc(NC(=O)COc2ccccc2)cc1,0.845,–
CCCn1cc(S(=O)(=O)c2ccc(C)cc2)c(=O)c2cc(OCC)ccc21,32.7,–
CCCCC(=O)N/N=C(\C)CC(=O)Nc1cc(Cl)ccc1OC,124,–
COc1ccccc1OCCNC(=O)CCNC(=O)c1ccccc1Cl,-22.2,–
Cc1ccccc1OCC(=O)Nc1nnc(S(=O)(=O)N2CCCC2)s1,40.6,–
COc1ccc(/C=C/C(=O)c2cc(Br)ccc(=O)c2O)cc1,–,10.4 µM (active)

Compound,"activity change, negative = inhibition [%]",Potency
CC(C)c1ccc(C(=O)OC2CCOC2=O)cc1 (stereo not drawn),0,–
Cc1ccc(C(C)C)cc1OCCN1CCCC1,-7.33,–
CSc1ccccc1NC(=O)c1cc(Cl)sc1Cl,-2.6,–
COc1ccccc1/C=C/C=N/NC(=O)CN1CCN(Cc2ccccc2)CC1,-12.1,–
CC1(C(=O)O)CCC(C(=O)Nc2ccc(Cl)c(Cl)c2)C1(C)C (stereo not drawn),–,10.4 µM (active)
COC(=O)C1=C(Nc2ccc(OC)cc2)C=C(C)C(C(=O)OC)C1c1ccc(C)cc1 (stereo not drawn),-9.49,–
CCCOc1cccc(C(=O)Nc2ccccc2C(=O)N2CCN(C)CC2)c1,-9.04,–
O=C(Nc1c(Cl)cccc1Cl)C1CCC1,–,10.4 µM (active)
Cc1cccc(N2CCN(C(=O)C3CCN(S(=O)(=O)c4cnc[nH]4)CC3)CC2)c1C,-24.5,–
COc1ccc(C(=O)Oc2ccc(-c3nnco3)cc2)cc1S(=O)(=O)N1CCOCC1,22.5,–
O=C(NCC#CCSc1nnc(-c2cccc3ccccc23)o1)c1cccs1,-16.4,–
COc1ccc(-c2cc3ncccc3cn2)cc1,235,–
Nc1nc(NCC(=O)O)nc(N2CCCCCC2)c1[N+](=O)[O-],20.6,–
CCOc1ccc(NC(=O)CN(C)C(=O)c2c(C)noc2C)cc1OCC,14.5,–
NS(=O)(=O)c1ccc2nc(NC(=O)C3=COCCO3)sc2c1,6.79,–
Cc1nnc(SCC(=O)Nc2ccc(S(=O)(=O)Nc3ccc(Cl)nn3)cc2)s1,-22.5,–
Cc1c(C=O)c2ccccc2n1CCOc1ccccc1,13.8,–
CCCCNC(=O)N(O)C1N(/N=C/c2ccc(N(C)C)cc2)C(=S)SC1(C)C (stereo not drawn),-22.9,–
O=C(Cc1c(F)cccc1Cl)N1CCN(C(=O)c2ccco2)CC1,149,–
CCOc1ccc2nc(Cl)c(C3CC(c4ccccc4)=NN3C(=O)c3cccs3)cc2c1 (stereo not drawn),–,8.28 µM (active)
O=c1c2cc(Br)ccc2nc(-c2cccc(Cl)c2)n1O,23.5,–
O=C(COC(=O)CCOc1ccccc1)Nc1cc(S(=O)(=O)N2CCCCC2)ccc1Cl,12.7,–
Cc1ccc(Cc2nnc(SCC(=O)Nc3ccccc3C)[nH]c2=O)cc1,-9.18,–
CCC(=O)c1ccc(OCC(=O)OCC(=O)N2CCc3ccccc3C2)cc1,-1.61,–
COc1ccc(CNC(=O)[C@H](Cc2c[nH]c3ccccc23)NC(C)=O)cc1OC,24.8,–
COc1ccc(-n2ncc3c2CC(C)(C)CC3NC(=O)CCc2c(C)noc2C)cc1 (stereo not drawn),-29.9,–

Compound,"activity change, negative = inhibition [%]",Potency
O=C(NCc1ccncc1)C(=O)NCc1ccco1,10.7,–
O=C(Nc1ccccc1F)c1ccc(S(=O)(=O)N2CCCCCC2)cc1,1.93,–
COCC(C)OC(=O)c1c(N)n(CCCN2CCOCC2)c2nc3ccccc3nc12 (stereo not drawn),-41.3,–
CCN(CC)Cc1c(C(=O)OC)nnn1-c1nonc1N,-0.231,–
O=C(N/N=C\C1CC=CCC1)c1ccc(Br)o1 (stereo not drawn),2.65,–
C#CCOCCOCCOCCNc1nc(N2CCN(C(=O)Cn3cc(CCCCN)nn3)CC2)nc(N2CCN(C(=O)[C@H](CCCCN)n3cc(CCC(=O)O)nn3)CC2)n1,-25.7,–
CCc1ccc(C(=O)N2CCN(S(=O)(=O)c3sc(C(=O)O)c(C)c3C(=O)O)CC2)cc1,-17.5,–
N#Cc1cccc(CSc2ncnc(N)n2)c1,2.96,–
O=C(NCc1cc(F)cc(C(F)(F)F)c1)C1CCC(=O)N(C2CCCC2)C1 (stereo not drawn),-15.9,–
Cc1ccc(/C=C/C(=O)OCC(=O)NCc2ccc(Cl)cc2)o1,32.4,–
NC(=O)c1ccsc1NC(=O)COC(=O)Cc1n[nH]c(=O)c2ccccc12,56.7,–
COc1cccc(/C=C/C(=O)OCC(=O)N2CCN(c3ccccc3)CC2)c1,-26.3,–
Cc1cc(OC(C)C(=O)Nc2ccc(S(=O)(=O)Nc3onc(C)c3C)cc2)cc(C)c1Cl (stereo not drawn),–,8.28 µM (active)
O=C(CN1C(=O)NC2(CCCCC2)C1=O)NCCc1c[nH]c2ccccc12,-0.132,–
CCC1CCCCN1C(=O)CSc1nc2c(c(=O)n(C)c(=O)n2C)n1C (stereo not drawn),30.9,–
Cc1cccc(C(=O)NC(=S)N(C)C2CCCCC2)c1,-85.4,–
CC(=O)Nc1ccc(Oc2ccc3c(c2)C(=O)NC3=O)cc1,-18.9,–
C/C(=N\NC(=O)c1ccc2ccccc2c1)c1cccnc1,18.6,–
COc1ccc(-c2ccc(OC(=O)NC3CCS(=O)(=O)C3)cc2)cc1 (stereo not drawn),108,–
C=CCC1=C/C(=C\c2c(N)n3nc(CC(=O)N4CCOCC4)sc3nc2=O)C=C(OC)C1=O,-14.7,–
O=C(CSc1nc(-c2ccccc2)cs1)Nc1cccc([N+](=O)[O-])c1,–,10.4 µM (active)
O=C(N/N=C/c1ccccn1)c1ccc(S(=O)(=O)N2CCCCCC2)cc1,1.52,–
CC(C)(C)C1CCc2c(sc3nc(SCC(N)=O)nc(N)c23)C1 (stereo not drawn),–,9.28 µM (active)
CCCCNC(=O)CCn1nc(-c2ccc(Cl)cc2)ccc1=O,-4.67,–
C=C(C)Cn1c(N2CCCC2)nc2c1c(=O)[nH]c(=O)n2C,12.6,–
